From the supplement of paper PMC6555819

Tests used:
Assay in all cases: PBM binding z-score (relative to random genomic background probes); higher = stronger binding; sequences stand for … in GC…GCGATTGACAGCGTAGAATGAAGG
[1] = test system: FXR:RXRa (NR concentration 270 nM, RXRa partner concentration 90 nM)
Summary of the method: (§1)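 Custom Agilent 4×180K protein-binding microarrays carried double-stranded probes, each with a 34-nt variable region. These regions held direct-repeat seeds, single-nucleotide variants, half-site ablations and random human genomic background sequences. Ligand-free nuclear receptor dimers were incubated on the arrays for 1 h, antibodies against each partner (one per run) detected binding, and scanned fluorescence was regression-normalized. Binding z-scores take the random background probes as reference.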

[2] = test system: LXRa:RXRa (NR concentration 270 nM, RXRa partner concentration 90 nM)
Summary of the method: as §1

[3] = test system: LXRa homodimer (NR concentration 270 nM)
Summary of the method: as §1

[4] = test system: LXRb:RXRa (NR concentration 270 nM, RXRa partner concentration 90 nM)
Summary of the method: as §1

[5] = test system: LXRb homodimer (NR concentration 270 nM)
Summary of the method: as §1

[6] = test system: PPARa:RXRa (NR concentration 270 nM, RXRa partner concentration 90 nM)
Summary of the method: as §1

[7] = test system: PPARg:RXRa (NR concentration 180 nM, RXRa partner concentration 90 nM)
Summary of the method: as §1

[8] = test system: PPARg:RXRa 270nM:90nM, anti-RXR (NR concentration 270 nM, RXRa partner concentration 90 nM)
Summary of the method: as §1

[9] = test system: PPARg:RXRa 30nM:10nM, anti-RXR (NR concentration 30 nM, RXRa partner concentration 10 nM)
Summary of the method: as §1

[10] = test system: PPARg:RXRa 90nM:30nM, anti-RXR (NR concentration 90 nM, RXRa partner concentration 30 nM)
Summary of the method: as §1

[11] = test system: PPARg:RXRa DBDmut IVT, anti-RXR (DBD mutation: RXRa K156A/R161A, NR concentration 270 nM, RXRa partner concentration 90 nM)
Summary of the method: as §1

[12] = test system: PPARg:RXRa IVT, anti-PPARg (NR concentration 270 nM, RXRa partner concentration 90 nM)
Summary of the method: as §1

[13] = test system: PPARg DBDmut:RXRa IVT, anti-PPARg (DBD mutation: PPARg1 K132A/R137A, NR concentration 270 nM, RXRa partner concentration 90 nM)
Summary of the method: as §1

[14] = test system: PPARg DBDmut IVT, anti-PPARg (DBD mutation: PPARg1 K132A/R137A, NR concentration 270 nM)
Summary of the method: as §1

[15] = test system: PPARg homodimer (NR concentration 180 nM)
Summary of the method: as §1

[16] = test system: PXR:RXRa (NR concentration 270 nM, RXRa partner concentration 90 nM)
Summary of the method: as §1

[17] = test system: PXR homodimer (NR concentration 270 nM)
Summary of the method: as §1

[18] = test system: RARa:RXR (NR concentration 270 nM, RXRa partner concentration 90 nM)
Summary of the method: as §1

[19] = test system: RARa homodimer (NR concentration 270 nM)
Summary of the method: as §1

[20] = test system: RARb:RXRa (NR concentration 270 nM, RXRa partner concentration 90 nM)
Summary of the method: as §1

Sequence | PBM binding z-score [1] | PBM binding z-score [2] | PBM binding z-score [3] | PBM binding z-score [4] | PBM binding z-score [5] | PBM binding z-score [6] | PBM binding z-score [7] | PBM binding z-score [8] | PBM binding z-score [9] | PBM binding z-score [10] | PBM binding z-score [11] | PBM binding z-score [12] | PBM binding z-score [13] | PBM binding z-score [14] | PBM binding z-score [15] | PBM binding z-score [16] | PBM binding z-score [17] | PBM binding z-score [18] | PBM binding z-score [19] | PBM binding z-score [20]
CCGAGTAGGTTATGGGGCATTGAGGCAACGGTGA | 0.345 | 0.579 | -0.265 | 0.437 | -0.0283 | 2.09 | 3.48 | 4.63 | 2.18 | 4.57 | 3.23 | 3.52 | -0.234 | 0.034 | 1.19 | -0.0257 | 0.241 | 0.37 | 0.756 | 0.976
ACTATTAGGTGACTTAGGGCAACCGATACGACGC | 0.616 | 0.424 | 0.428 | 0.142 | 0.261 | 1.27 | 1.85 | 1.34 | 0.448 | 0.872 | 4.96 | 3.9 | 1.48 | 0.993 | 0.861 | 0.146 | 0.0513 | 0.9 | 1 | 1.31
GTAACAAGGTGAATAGGTCGTTGATGAGTAGGCG | 1.22 | 1.04 | 0.00254 | 0.69 | -0.186 | 2.9 | 2.64 | 2.88 | 1.27 | 2.48 | 3.26 | 3.65 | 0.827 | 0.585 | 1.61 | 1.02 | 0.451 | 2.04 | 0.797 | 2.06
GCTAGCAGGGCATTTGGGTCACTCAATGACGGGC | 0.398 | 0.383 | -0.133 | 0.541 | -0.663 | 1.77 | 1.28 | 1.08 | -0.197 | 0.478 | 2.42 | 3.14 | 0.0662 | -0.844 | 0.341 | 1.06 | 0.171 | 1 | -0.58 | 1.76
CCTTACGGGTCACTCCAGTTTATAGCATCGGAGT | 5.02 | 6.61 | 0.838 | 3.77 | -0.0101 | 4.4 | 3.25 | 3.3 | 1.11 | 2.27 | 2.98 | 3.39 | 0.913 | 0.686 | 2.32 | 6.04 | 1.06 | 3.6 | 0.603 | 3.74
CCTATTAGTTGACCATAACGGCAACCGAAGCTCG | 0.455 | 0.697 | 0.909 | 0.584 | 0.966 | 0.199 | 0.702 | 0.486 | 0.219 | 0.318 | 0.934 | 0.243 | 0.836 | 1.13 | 2.08 | 0.499 | 1.25 | 0.72 | 2.49 | 0.584
GCTGCTAGGTCAGGTTGGTCAGCGAACGGGTACG | 1.22 | 0.707 | -0.269 | 0.492 | -0.499 | 1.3 | 0.347 | 0.793 | -0.213 | 0.414 | 2.7 | 2.09 | 0.222 | -1.25 | 0.933 | 0.281 | -0.36 | 0.76 | -0.581 | 3.31
CCTCGGAGGAGAACAGGAGGTCAGAGCTGCCAGA | 1.12 | 1.8 | 1.57 | 1.43 | -0.244 | 1.87 | 0.262 | 0.0579 | -0.552 | -0.216 | -0.418 | 0.248 | -1.26 | -1.78 | 1.58 | 1.87 | 0.761 | 2.19 | 0.495 | 1.95
CAAACTAGGTGACCGGAAGGTCAAAGTCCGCATG | 6.44 | 4.09 | 4.16 | 3.51 | 0.36 | 4.99 | 6.71 | 5.5 | 3.01 | 5.06 | 7.47 | 7.68 | 2.87 | 3.33 | 3.59 | 4.49 | 1.01 | 5.41 | 0.811 | 3.81
AGTCAAAGTTCATCTAGATAACGTAAGATATGCT | 7.05 | 5.89 | 5.02 | 4.13 | 1.82 | 5 | 6.44 | 6.12 | 3.12 | 5.43 | 0.216 | 2.84 | 1.25 | 1.73 | 2.62 | 5 | 4.36 | 3.39 | 1.59 | 4.9
CCTTACGGGTCATGAGGTTATAGCACGACGAGCG | 7.04 | 4.93 | 0.379 | 3.84 | 0.286 | 5.85 | 5.69 | 5.69 | 2.37 | 4.58 | 3.29 | 4.22 | 1.38 | 0.99 | 3.37 | 4.44 | 0.345 | 5.82 | 1.27 | 4.11
ACGATTAGTTGACTTAGGGCAACCGATACGACGC | -0.0158 | -0.0959 | 0.339 | 0.0402 | -0.172 | -0.0149 | 0.855 | -0.28 | 0.0988 | -0.124 | -0.586 | 0.153 | 0.298 | 0.246 | -0.134 | 0.199 | -0.0112 | 0.392 | 0.251 | 0.703
CGAACTAGGTCATTGACAGGACAGTCAATAGTAA | 4.28 | 3.15 | 0.489 | 2.19 | 0.17 | 4.74 | 7.38 | 6.08 | 3.32 | 5.75 | 7.74 | 8.19 | 3.76 | 2.34 | 1.94 | 1.66 | 0.135 | 2.34 | 0.378 | 3.51
CAAACTAGGTCACAGACGTCAAAGTCCGTGCGTA | 4.25 | 3.06 | 0.272 | 2.08 | 0.253 | 5.37 | 8.86 | 7.39 | 5.35 | 7.4 | 8.58 | 8.8 | 3 | 2.09 | 2.24 | 1.72 | 0.0509 | 2.65 | 0.354 | 4.08
